# Laboratory results: PubChem BioAssay AID2069 (Sanford-Burnham Center for Chemical Genomics, 2009)
# Among all 1,200 compounds or so, about 210 (18%) were called active. Only a sample is shown. Values without a mark were called inactive. Rule as the data show it: active = inhibition above about 30%; inactive = the rest.
# Experiment: fluorescence readout artefact check – biochemical, HTRF, uHTS, artefact control for SUMOylation inhibitor project, confirmation (AID 2069)
# Conditions: HTRF interference counterscreen, at 35 µM, active compounds read high
row,Compound,inhibition
1,O=c1[nH]c(=S)[nH]c(O)c1N=Nc1ccc(-c2ccccc2)cc1[N+](=O)[O-],16.1%
2,CCOCCCNC1=C(Cl)C(=O)c2ccccc2C1=O,-7.4%
3,S=C(Nc1cccc(Cl)c1)Nc1ccc2cn[nH]c2c1,2.35%
4,O=C(Nc1ccc(N2CCOCC2)c2nonc12)C1CCCC1,-18.9%
5,CCC(=O)OCCNc1cc(Sc2nc3ccccc3s2)c2nonc2c1[N+](=O)[O-],1.05%
6,Nc1ccc2c(c1)sc1ccccc12,-9.65%
7,O=C(CCc1ccccc1)NNc1cc(N2CCCCC2)nc(N2CCCCC2)n1,14.2%
8,COc1ccc(NC(=S)Nc2ccc3nsnc3c2)cc1,15.8%
9,Cc1ccc(/C=C2\SC(=S)N(c3cccnc3)C2=O)o1,4.85%
10,COc1ccccc1C(=O)Nc1ccc(-c2nnn(CC(=O)NCc3ccco3)n2)cc1,13.7%
11,CC(=O)Nc1ccc(S(=O)(=O)Nc2nc3ccccc3nc2Nc2ccc3ccccc3c2)cc1,18.6%
12,O=C(O)c1ccc(NS(=O)(=O)c2ccc3c(c2)C2C=CCC2C(c2ccccc2F)N3)cc1 (configuration not stated),3.15%
13,Cc1c(C)c2cc(Cl)c(O)c(CN3CCN(C)CC3)c2oc1=O,30.6% (active)
14,CC1=Nc2nc(N3CCCCC3)c(C#N)c3c4c(nc(c23)N1)N(c1ccc(C(C)C)cc1)C(=O)C4,15.2%
15,NNC(=O)c1oc2nc(-c3cccs3)cc(-c3ccco3)c2c1N,12.8%
16,S=c1[nH]nc(-c2ccc(Cl)cc2)n1/N=C/C=C/c1ccco1,-4.3%
17,CCOC(=O)N1CCC(c2cc(=O)n(-c3ccccc3)[nH]2)CC1,2.2%
18,COC(=O)c1c(C)oc(C)c1S(=O)(=O)NC(C)(C)C,3.5%
19,COc1cc2c(cc1OC)C(C)=NC1(CCCCC1)C2,31.6% (active)
20,CCOC(=O)C1=C(C)NC(=O)CC1c1cc2c(cc1[N+](=O)[O-])OCO2 (configuration not stated),-4.35%
21,Nc1c(C(=O)N/N=C/c2cccnc2)oc2nc(-c3ccco3)cc(-c3ccco3)c12,20%
22,Cc1nc2ccc(-c3nc4cc(N)ccc4o3)cc2[nH]1,54.3% (active)
23,CC(C)N1C(=O)CC(Nc2cccc3cccc(N)c23)C1=O (configuration not stated),-13.8%
24,O=[N+]([O-])c1ccccc1/C=C/C=N/n1c(-c2cc(-c3ccccc3)n[nH]2)n[nH]c1=S,-4%
25,Cc1n[nH]c(=S)n(NC(=O)/C=C/C(=O)Nn2c(=S)[nH]nc(C)c2=O)c1=O,51.5% (active)

row,Compound,inhibition
1,COc1ccc(C(c2c(C)[nH]n(-c3ccccc3)c2=O)c2c(C)[nH]n(-c3ccccc3)c2=O)cc1OC,13.3%
2,O=[N+]([O-])c1cc(C=Nc2cccc3c(O)cccc23)ccc1Cl,-17.1%
3,CCOc1cc(C2c3c(oc4ccccc4c3=O)C(=O)N2c2nccs2)ccc1O (configuration not stated),-2.15%
4,CC(=O)Nc1ccc(S(=O)(=O)Nc2cccn(Cc3ccc(C)cc3)c2=O)cc1,1.85%
5,COc1cccc(/C=N/NC(=O)C(=O)N/N=C/c2cccc(OC)c2O)c1O,48% (active)
6,C/C(=N\NC(=O)CNc1cccc2ccccc12)c1ccccc1,18%
7,CCOc1cc2c(C#N)c(N3CCNCC3)nc(N)c2c(N)n1,47.2% (active)
8,CCc1ccc(/C=C2/SC(=S)N(CCC(=O)Nc3ccc(C(=O)O)cc3)C2=O)cc1,8.2%
9,CCCCn1c(=O)[nH]c(=O)c2c1nc(-c1ccc(-c3ccc(F)cc3)o1)n2C,21.7%
10,CCOc1ccc2c(c1)C(NC(C)=O)C(=O)N2CCN1CCOCC1 (configuration not stated),37.8% (active)
11,CN(CCO)c1nc(N)c2c(N)nc3c(c2c1C#N)CC(=O)N3C1CCCC1,43.9% (active)
12,O=[N+]([O-])c1ccc(N2CCN(CCO)CC2)c2ncccc12,-19.1%
13,O=C1/C(=N\S(=O)(=O)c2cccs2)C([n+]2cccc(Cc3ccccc3)c2)=C([O-])c2ccccc21,22%
14,CCc1ccccc1NC(=O)Nc1cccn(Cc2ccccc2F)c1=O,-9.65%
15,O=C(COC(=O)c1cc(-c2cccs2)nc2ccccc12)NCc1ccco1,16.3%
16,CCOc1cc(/C=N/N=C(\N)c2nonc2N)cc(Br)c1OCc1cccc2ccccc12,0.3%
17,CCOc1ccc(C2Nc3cccc4cccc(c34)N2)cc1OC,-29.6%
18,CCCCn1c(NC(C)=O)c(C#N)c2nc3ccccc3nc21,33% (active)
19,C/C(=N\OCc1nc2ccccc2c(=O)n1/N=C/c1cc(C)cc([N+](=O)[O-])c1O)c1ccccc1,-17%
20,CC1=NN(c2ccccc2)C(=O)/C1=C\c1ccc(Br)s1,-10.7%
21,Cc1cccn2c(=O)c3cc(C#N)c(=NC(=O)c4ccco4)n(Cc4ccco4)c3nc12,23.1%
22,O=c1c2cc(N3CCOCC3)ccc2[nH]c(=S)n1Cc1ccccn1,56.3% (active)
23,O=C1c2nc3cc(-c4ccco4)[nH]n3c(=O)c2CN1C1CCCCC1,29.8%
24,CC1CCN(CCCn2c(=S)[nH]c3ccc(N4CCOCC4)cc3c2=O)CC1,52.3% (active)
25,CSc1ccc(-c2cc(=O)c3ccccc3o2)cc1,60.2% (active)

row,Compound,inhibition
1,O=C(NC1(O)C(=O)c2ccccc2C1=O)c1ccccc1,57.5% (active)
2,CCOc1cc(/C=C2/C(=O)N(c3ccccc3)N=C2C)ccc1OC(=O)c1ccco1,-12.2%
3,CC(=O)Nc1ccc(-c2cn3cccnc3n2)cc1,52.3% (active)
4,Cc1ccc(S(=O)(=O)n2ccc(OC(=O)c3cccs3)n2)cc1,0.25%
5,CCOC(=O)c1c(CSc2ccccc2)n(C)c2cc(Br)c(OCC(O)CNC(CO)(CO)CO)cc12 (configuration not stated),0.05%
6,COCCn1c(-c2cccs2)csc1=Nc1cccnc1,3.35%
7,Cc1cc(/C=C2\SC(=S)NC2=O)c(C)[nH]1,3.5%
8,CC(=O)NC1C(=O)N(CCN2CCOCC2)c2ccc(F)cc21 (configuration not stated),28.6%
9,Cc1ccc(-c2nn(-c3ccccc3)cc2/C=C2\SC(=S)N(CCCCCC(=O)O)C2=O)o1,37% (active)
10,COc1ccc(CNC(=O)c2c(N)n(CCCN3CCOCC3)c3nc4ccccc4nc23)cc1,17.5%
11,NS(=O)(=O)c1ccc(NC(=O)c2ccc(-c3ccccc3)cc2)cc1,-3.1%
12,Cc1cc2n(n1)SC(Nc1cccc3ccccc13)N2 (configuration not stated),-6.45%
13,Cc1ccc(-c2[nH]ncc2/C=N/n2c(C)nc3ccccc3c2=O)cc1,-0.85%
14,O=C1C(=O)c2ccccc2C(O)=C1CCCCl,-11.4%
15,CC(=O)Nc1ccc(NC(=O)Cn2c(-c3ccc(F)cc3)cnc2SCC(=O)Nc2c(C)cccc2C)cc1,-6.5%
16,Cn1c(C(=O)N2COCC2(C)C)cc2c(=O)n3ccccc3nc21,55.8% (active)
17,O=[N+]([O-])c1cc(Cl)cc(/C=N/NC(=S)Nc2ccc(S(=O)(=O)N3CCOCC3)cc2)c1O,80.5% (active)
18,COC(=O)c1cccc(-c2ccc(C(c3c(C)[nH][nH]c3=O)c3c(C)[nH][nH]c3=O)o2)c1,-4.3%
19,CCc1nc2sc(C(C)=O)c(N)c2c2c1CCCC2,9.65%
20,Cc1onc(-c2ccccc2Cl)c1C(=O)NCc1ccco1,11.2%
21,Cc1cc(=O)n2[nH]c(N)c(N=Nc3ccccc3)c2n1,-13.8%
22,COc1ccccc1CCn1c(N)c(C#N)c2nc3ccccc3nc21,17.6%
23,S=c1[nH]nc(-c2cc(-c3ccco3)[nH]n2)n1-c1ccccc1Cl,0.75%
24,S=C(NCc1ccc2c(c1)OCO2)Nc1ccc2nsnc2c1,-0.25%
25,COc1ccccc1NC(=O)Cn1nc(C)n2cccc2c1=O,-4.55%

row,Compound,inhibition
1,Cc1ccc(-n2nc(C)c3c2OC(N)=C(C#N)C3c2ccoc2)cc1 (configuration not stated),1.75%
2,O=C1CC(c2ccco2)CC(O)=C1C=Nc1cc(Cl)ccc1Cl (configuration not stated),1.35%
3,CC(=O)Nc1ccc(NC2=C/C(=N/S(=O)(=O)c3cccs3)c3ccccc3C2=O)cc1,-7.75%
4,COc1ccc(/C=C2/C(=O)N(c3ccccc3)N=C2C)cc1OC,-0.35%
5,Nc1ccccc1NC1=CC(=O)CC(c2ccco2)C1 (configuration not stated),16.8%
6,O=C(O)COc1ccccc1C(Nc1cccnc1)c1cc(Cl)c2cccnc2c1O (configuration not stated),30.4% (active)
7,COc1ccc(NC(=S)Nc2ccc3nccnc3c2)cc1,8.85%
8,Cn1cc2ccc(N)cc2n1,2.15%
9,Fc1ccc(NC(=S)Nc2ccc3nccnc3c2)cc1,7.9%
10,O=C(CN1C(=O)S/C(=C\c2ccccc2)C1=O)NNC(=O)c1ccccc1O,2.55%
11,COc1ccc(OC)c(/C=C2\S/C(=N/NC(=O)c3ccc4ccccc4c3)NC2=O)c1,8.75%
12,O=[N+]([O-])c1c(NCc2ccccc2)cc(N2CCc3ccccc3C2)c2nonc12,0.75%
13,C=CCN1C(=O)N(CC=C)c2cccc3cccc1c23,-6.45%
14,CSCC[C@H](NC(=O)Cc1c(C)c2c(cc(C)c3c(C)c(C)oc32)oc1=O)C(=O)O,48.5% (active)
15,N#Cc1c(N(CCO)CCO)nc(N)c2c(N)nc3c(c12)CC(=O)N3CC1CCCO1 (configuration not stated),41.8% (active)
16,COc1ccc(C2=NN(C(=O)CCCC(=O)O)C(c3cn(-c4ccccc4)nc3-c3ccccc3)C2)cc1 (configuration not stated),4.9%
17,Cc1ccc(S(=O)(=O)NNC(=O)Nc2cccc3ccccc23)cc1,4.05%
18,COc1ccc(-n2nc3cc(C)c(N)c(Br)c3n2)cc1,-14.3%
19,CCCCCCC#Cc1cncc(C(=O)NNC(=O)Nc2cc(Cl)cc(Cl)c2)c1,-17%
20,CN(C)c1cc(Cl)c2nonc2c1N,4.85%
21,CC(C)N(C(=O)Nc1ccc2nccnc2c1)C(C)C,31.1% (active)
22,Cc1ccc2[nH]c3c(c2c1)CN(C(=O)CN1CCN(c2cccc(C)c2C)CC1)CC3,12.8%
